Data taken from PubChem BioAssay (NCATS).
Where “and” joins values, the source holds several entries; their conditions need not be identical. Equal entries are not always repeated. A number with no mark means an inactive call. Results filed as inconclusive are left out. Calls of active or inactive are those of the source. Unless noted, the call rests on the fitted dose curve; in most records, active means well fitted activation curve with a large enough effect; inconclusive means small, poorly fitted or top-dose-only effect; inactive means flat fitted curve, though single readings scatter. Peptide text beside a SMILES is read from it.

Test system: not listed separately
Assay: qHTS assay for small molecule disruptors of the mitochondrial membrane potential - 5 hr assay (AID 651755; calls by dose curve; further: nearly all actives have a fitted effect of over 40% in size; further: potency means the concentration at half of the fitted maximal effect; on ratio change, negative = disruption: on the % scale 0 is the no-effect control and ±100 the full control effect)
Conditions: JC-1-type ratio dye; series mostly up to 92.2 µM; ratio change, negative = disruption: at the top concentration
In short: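 Seed HepG2 overnight, add compound, incubate 5 hr at 37C and 5% CO2, stain 30 min with Mito-MPS, then measure monomer (490/535 nm) and aggregate (540/590 nm) fluorescence.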

**Q.** Which “ratio change, negative = disruption” value does the source give for `Cc1ccc(C)c(OCCCC(C)(C)C(=O)O)c1` here?
**A.** Its value is -2.99%.

**Q.** Which “ratio change, negative = disruption” value does the source give for `COc1c2occc2cc2ccc(=O)oc12` here?
**A.** Its value is -0.211%.

**Q.** With `CS(=O)(=O)OCCCCOS(C)(=O)=O` as the compound, how does the Potency read?
**A.** Its Potency is “inactive”.

**Q.** With `CN(C)c1ccc2nc3ccc(=[N+](C)C)cc-3sc2c1` as the compound, how does the Potency read?
**A.** Its Potency is 5.31 µM (active).

**Q.** Which “ratio change, negative = disruption” value does the source give for `Nc1ccc(S(N)(=O)=O)cc1` here?
**A.** The value was -9.56%.

**Q.** With `NS(=O)(=O)c1cc(C(=O)O)c(NCc2ccco2)cc1Cl` as the compound, how does the “ratio change, negative = disruption” value read?
**A.** Its value is -1.42%.

Biological target: Tumor necrosis factor (Homo sapiens) (UniProt P01375)
Sequence (P01375 whole entry, looked up): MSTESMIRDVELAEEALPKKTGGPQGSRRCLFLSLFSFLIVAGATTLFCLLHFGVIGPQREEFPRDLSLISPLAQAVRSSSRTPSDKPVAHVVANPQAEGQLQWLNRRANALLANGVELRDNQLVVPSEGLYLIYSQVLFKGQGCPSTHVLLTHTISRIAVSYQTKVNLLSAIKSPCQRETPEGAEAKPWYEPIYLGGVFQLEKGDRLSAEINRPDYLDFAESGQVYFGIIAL
Assay: qHTS assay to identify small molecules that stimulate Tumor Necrosis Factor-alpha (TNF-alpha) secretion (AID 651757; active means well fitted curve in the direction sought with a large enough effect in the signal ratio; the % refers to the signal ratio; further: potency means the concentration at half of the fitted maximal effect; on activation (TNF-alpha secretion): 0% is about no effect)
Conditions: Human cells, HTRF 665/615 ratio; series mostly up to 92.2 µM; activation (TNF-alpha secretion): at the top concentration
In short: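 Human monocytic THP-1 cells are plated, treated with compound and held at 37 C for 17 hrs. Labeled anti-TNF-alpha antibody mixture is then added; after 3 hr at room temperature, TR-FRET signal reports secreted TNF-alpha.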

**Q.** For `COC(=O)[C@H](Cc1ccccc1)NC(=O)[C@@H](N)CC(=O)O` (H-Asp-Phe-OMe), which “activation (TNF-alpha secretion)” value is on record?
**A.** Its value is -0.323%.

**Q.** For `Cc1ccc(C)c(OCCCC(C)(C)C(=O)O)c1`, which “activation (TNF-alpha secretion)” value is on record?
**A.** Its value is 0.0166%.

**Q.** Which “activation (TNF-alpha secretion)” value does the source give for `CCc1nc(N)nc(N)c1-c1ccc(Cl)cc1` here?
**A.** Its value is 0.0298%.

**Q.** Which “activation (TNF-alpha secretion)” value does the source give for `CCCc1cc(=O)[nH]c(=S)[nH]1` here?
**A.** The value was 0.172%.

**Q.** Which “activation (TNF-alpha secretion)” value does the source give for `COc1c2occc2cc2ccc(=O)oc12` here?
**A.** Its value is 1.63%.

**Q.** With `CCCCC(CC)COC(=O)C(C#N)=C(c1ccccc1)c1ccccc1` (stereo not given) as the compound, how does the “activation (TNF-alpha secretion)” value read?
**A.** The value was 0.58%.

**Q.** Which Potency does the source give for `CS(=O)(=O)OCCCCOS(C)(=O)=O` here?
**A.** The Potency was “inactive”.

**Q.** With `CN(C)c1ccc2nc3ccc(=[N+](C)C)cc-3sc2c1` as the compound, how does the Potency read?
**A.** The Potency was 10.6 µM (active).

**Q.** With `CC(=O)Nc1ccc(O)cc1` as the compound, how does the “activation (TNF-alpha secretion)” value read?
**A.** Its value is -0.0331%.

**Q.** With `Nc1ccc(S(N)(=O)=O)cc1` as the compound, how does the “activation (TNF-alpha secretion)” value read?
**A.** The value was -0.107%.

**Q.** Which “activation (TNF-alpha secretion)” value does the source give for `c1ccc2[nH]c(-c3cscn3)nc2c1` here?
**A.** The value was -0.103%.

**Q.** For `NS(=O)(=O)c1cc(C(=O)O)c(NCc2ccco2)cc1Cl`, which “activation (TNF-alpha secretion)” value is on record?
**A.** Its value is 0.207%.

Test system: not listed separately
Assay: qHTS assay to identify small molecules that stimulate interleukin-8 (IL-8) secretion (AID 651758; active means well fitted activation curve with a large enough effect in the signal ratio; the % refers to the signal ratio; further: 0% is about no effect)
Conditions: HTRF ratio (665/615); series mostly up to 92.2 µM; activation: at the top concentration
In short: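 Quantitative HTS in THP-1 monocytic cells at 2000 cells per well, with 16 hrs compound incubation at 37 C. IL-8 in the medium was then quantified by HTRF immunoassay, read after 1-3 hrs at room temperature.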

**Q.** Which “activation” value does the source give for `COC(=O)[C@H](Cc1ccccc1)NC(=O)[C@@H](N)CC(=O)O` (H-Asp-Phe-OMe) here?
**A.** The value was 17.4%.

**Q.** For `CCc1nc(N)nc(N)c1-c1ccc(Cl)cc1`, which “activation” value is on record?
**A.** The value was 14.5%.

**Q.** With `CS(=O)(=O)OCCCCOS(C)(=O)=O` as the compound, how does the “activation” value read?
**A.** Its value is -3.54%.

Test system: not listed separately
Assay: qHTS assay for environmental chemicals that activate the Aryl hydrocarbon Receptor (AhR) signaling pathway (AID 651777); further: nearly all actives have a fitted effect of over 15% in size; further: potency means the concentration at half of the fitted maximal effect; on activation: % of control where 0% means no effect
Conditions: 1A2-DRE human hepatoma cells, luciferase, 24 h; activation: stronger effect = higher value
In short: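 Reporter gene assay: hepatoma cells with DRE/CYP1A2-luciferase, 24 hr compound incubation at 37 C, 5% CO2, luminescence after One-Glo (30 min, RT).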

**Q.** For `COC(=O)[C@H](Cc1ccccc1)NC(=O)[C@@H](N)CC(=O)O` (H-Asp-Phe-OMe), which activation is on record?
**A.** Its activation is -1.45% and -0.834%.

**Q.** With `Cc1ccc(C)c(OCCCC(C)(C)C(=O)O)c1` as the compound, how does the activation read?
**A.** Its activation is -0.112% and 1.21%.

**Q.** For `CCc1nc(N)nc(N)c1-c1ccc(Cl)cc1`, which activation is on record?
**A.** Its activation is 1.47% and 0.312%.

**Q.** Which activation does the source give for `CCCc1cc(=O)[nH]c(=S)[nH]1` here?
**A.** The activation was 0.594% and 1.79%.

**Q.** With `CCCCC(CC)COC(=O)C(C#N)=C(c1ccccc1)c1ccccc1` (stereo not given) as the compound, how does the activation read?
**A.** Its activation is 0.749%.

**Q.** With `CS(=O)(=O)OCCCCOS(C)(=O)=O` as the compound, how does the activation read?
**A.** The activation was 2.49% and 0.0953% and 0.509%.

**Q.** Which activation does the source give for `CC1(C)NC(=O)N(c2ccc([N+](=O)[O-])c(C(F)(F)F)c2)C1=O` here?
**A.** The activation was 1.77%.

**Q.** For `CN(C)c1ccc2nc3ccc(=[N+](C)C)cc-3sc2c1`, which activation is on record?
**A.** Its activation is -2.65%.

**Q.** For `N[C@@H](Cc1cc(I)c(Oc2cc(I)c(O)c(I)c2)c(I)c1)C(=O)O`, which Potency is on record?
**A.** Its Potency is 44.7 µM (active).

**Q.** For `CNC[C@H](O)c1ccc(O)c(O)c1`, which activation is on record?
**A.** Its activation is -0.576%.

**Q.** Which Potency does the source give for `Cc1cc(O)c2c(c1)C(=O)c1cc(O)cc(O)c1C2=O` here?
**A.** The Potency was 44.7 µM (active).

**Q.** Which activation does the source give for `CC(=O)Nc1ccc(O)cc1` here?
**A.** Its activation is 1.7% and -0.186%.

**Q.** For `Nc1ccc(S(N)(=O)=O)cc1`, which activation is on record?
**A.** The activation was -0.82%.

**Q.** Which activation does the source give for `COc1cc(OC)c(C(=O)CCCN2CCCC2)c(OC)c1` here?
**A.** Its activation is -1.93%.

**Q.** Which activation does the source give for `Nc1nc(Cl)nc2c1ncn2[C@H]1C[C@H](O)[C@@H](CO)O1` here?
**A.** Its activation is 1.52%.

**Q.** With `O=c1c(O)c(-c2ccc(O)cc2O)oc2cc(O)cc(O)c12` as the compound, how does the activation read?
**A.** Its activation is 4.65%.

Biological target: Peroxisome proliferator-activated receptor alpha (Homo sapiens) (UniProt Q07869)
Sequence (Q07869 whole entry, looked up): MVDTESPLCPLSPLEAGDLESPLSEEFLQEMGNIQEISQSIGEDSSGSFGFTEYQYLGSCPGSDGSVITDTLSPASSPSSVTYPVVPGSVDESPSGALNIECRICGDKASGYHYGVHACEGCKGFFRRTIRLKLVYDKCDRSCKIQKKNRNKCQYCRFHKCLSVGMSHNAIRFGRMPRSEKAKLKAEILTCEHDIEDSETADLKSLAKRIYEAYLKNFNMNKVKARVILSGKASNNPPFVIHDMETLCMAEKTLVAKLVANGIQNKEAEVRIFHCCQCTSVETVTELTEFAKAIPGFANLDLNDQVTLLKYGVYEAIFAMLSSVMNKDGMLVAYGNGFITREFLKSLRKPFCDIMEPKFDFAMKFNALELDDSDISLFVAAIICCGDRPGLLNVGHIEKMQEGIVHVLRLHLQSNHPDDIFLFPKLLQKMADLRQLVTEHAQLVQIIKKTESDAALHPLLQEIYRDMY
Assay: qHTS assay for small molecule agonists of the peroxisome proliferator-activated receptor alpha (PPARalpha) signaling pathway (AID 651778); further: % of control where 0% means no effect
Conditions: PathHunter PPARalpha complementation, chemiluminescence, 6 h; stronger effect = higher value
In short: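 Cells plated at 2,000/well and held overnight at 37 C, 5% CO2, then compound added by pin tool for 6 hr; after PathHunter detection reagent and 60 min at room temperature, chemiluminescence from enzyme complementation was read.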

**Q.** For `COC(=O)[C@H](Cc1ccccc1)NC(=O)[C@@H](N)CC(=O)O` (H-Asp-Phe-OMe), which max response is on record?
**A.** Its max response is -1.47% and -4.11%.

**Q.** Which max response does the source give for `Cc1ccc(C)c(OCCCC(C)(C)C(=O)O)c1` here?
**A.** The max response was 0.635% and 1.7%.

**Q.** Which max response does the source give for `CCc1nc(N)nc(N)c1-c1ccc(Cl)cc1` here?
**A.** Its max response is -1.61% and -1.39%.

**Q.** With `CCCc1cc(=O)[nH]c(=S)[nH]1` as the compound, how does the max response read?
**A.** Its max response is -4.59% and -0.354%.

**Q.** With `COc1c2occc2cc2ccc(=O)oc12` as the compound, how does the max response read?
**A.** The max response was -3.1% and -0.368%.

**Q.** Which max response does the source give for `CCCCC(CC)COC(=O)C(C#N)=C(c1ccccc1)c1ccccc1` (stereo not given) here?
**A.** Its max response is -1.78%.

**Q.** For `CS(=O)(=O)OCCCCOS(C)(=O)=O`, which max response is on record?
**A.** The max response was -1.17% and -9.71% and -0.247%.

**Q.** With `CC1(C)NC(=O)N(c2ccc([N+](=O)[O-])c(C(F)(F)F)c2)C1=O` as the compound, how does the max response read?
**A.** Its max response is -2.93%.

**Q.** With `CN(C)c1ccc2nc3ccc(=[N+](C)C)cc-3sc2c1` as the compound, how does the max response read?
**A.** The max response was -7.81%.

**Q.** For `N[C@@H](Cc1cc(I)c(Oc2cc(I)c(O)c(I)c2)c(I)c1)C(=O)O`, which max response is on record?
**A.** The max response was -3.72%.

**Q.** Which max response does the source give for `CNC[C@H](O)c1ccc(O)c(O)c1` here?
**A.** Its max response is -0.497%.

**Q.** Which max response does the source give for `Cc1cc(O)c2c(c1)C(=O)c1cc(O)cc(O)c1C2=O` here?
**A.** The max response was -5.19% and -6.73%.

**Q.** Which max response does the source give for `Nc1ccc(S(N)(=O)=O)cc1` here?
**A.** Its max response is 3.64%.

**Q.** For `c1ccc2[nH]c(-c3cscn3)nc2c1`, which max response is on record?
**A.** Its max response is -1.63% and -0.401%.

**Q.** Which max response does the source give for `COc1cc(OC)c(C(=O)CCCN2CCCC2)c(OC)c1` here?
**A.** The max response was -0.755%.

**Q.** With `CC(=O)N1CCN(c2ccc(OC[C@H]3CO[C@](Cn4ccnc4)(c4ccc(Cl)cc4Cl)O3)cc2)CC1` as the compound, how does the max response read?
**A.** The max response was -0.168%.

**Q.** Which max response does the source give for `Nc1nc(Cl)nc2c1ncn2[C@H]1C[C@H](O)[C@@H](CO)O1` here?
**A.** Its max response is -0.979%.

**Q.** Which max response does the source give for `O=c1c(O)c(-c2ccc(O)cc2O)oc2cc(O)cc(O)c12` here?
**A.** The max response was -3.16%.
